Pf Dd2 growth – Plasmodium falciparum Dd2 growth inhibition; P. falciparum Dd2 growth, SYBR Green, 72 h; Potency, µM (series often up to 28.9 µM), most hits filed as inhibitors; 120,000 compounds, 4.3% hits; AID 1347417; active = well fitted inhibition curve with a large enough effect; also: nearly all actives have a fitted effect of over 65% in size
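Infected erythrocytes (Dd2, 0.3% parasitemia, 2.5% hematocrit final) are added to compound in RPMI-1640/Albumax II medium, grown 72 h at 37C in low oxygen, then lysed with saponin/Triton-X containing SYBR Green and read by fluorescence.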
Numbers stand for hits; - = inactive. This excerpt belongs to a sample that is enriched for hits.

SMILES | Pf Dd2 growth
Cc1ccccc1-c1nc(-c2c(C)noc2C)cc2cc(CN(C)C)oc12 | -
Cc1cccnc1C(=O)N[C@@H]1CN(C2CCOCC2)C[C@H]1CN(C)C | -
O=C(NC1CC1)c1ccccc1OC1CN(Cc2cccc(C(F)(F)F)c2)C1 | -
O=C(c1cccs1)N1CC(c2noc(C3CCCN3CC3CC3)n2)C1 (stereo not given) | 3.98µM
COc1ccccc1OCc1nc2c(n1Cc1ccccc1)C(=O)N(CC1CC1)CCN2 | -
CCOc1ccc(C(=O)N2CCC[C@H]2c2nc(-c3ccc(OC)cc3)no2)cc1OCC | -
O=C(N[C@@H]1C[C@H](Cn2cc(C3CC3)nn2)[C@@H](O)[C@H]1O)c1ccccc1 | -
COc1cccc(CC(=O)N2CCC3(CC2)CC(Cc2nc(-c4ccncc4)no2)CCO3)c1 (stereo not given) | -
O=C1COc2ccc(-c3ccoc3)nc2CN1CCOc1ccccc1 | -
CNC(=O)[C@@H](CC(C)C)N1CCC[C@H]1C(=O)N1CCN(C)CC1 | -
COc1ccccc1OCCn1cc(C(=O)c2cccs2)c2ccccc21 | -
COCCc1noc(-c2ccccc2OC2CN(C(=O)c3ccncc3)C2)n1 | 10µM
CCOc1ccccc1NC(=O)Cn1c(-c2ccc(F)cc2)nc(C)c(CCO)c1=O | -
CCN1c2cc(C(=O)Nc3cccc(OC)c3)ccc2C(=O)N2CCCCCC21 (stereo not given) | -
CN1c2cc(C(=O)Nc3cccc(OC(F)(F)F)c3)ccc2C(=O)N2CCCCC21 (stereo not given) | -
Cc1nc(C2CC(NC3CCN(c4ccccc4F)CC3)C2)cc(=O)[nH]1 (stereo not given) | -
O=C1CC(c2ccccc2)N(C(=O)CNS(=O)(=O)c2ccc3c(c2)CCC3)CCCCCCN1 (stereo not given) | 11µM
CN1C(=O)C2(CCN(C(=O)c3ccccc3)C2)c2ccccc21 (stereo not given) | -
Cc1c(C)n(Cc2ccc(F)cc2)c2ccc(C(=O)NCc3ccco3)cc12 | 3.55µM
Cc1cccc2nc(C(=O)N3CCC(n4cc(C(C)(C)O)nn4)CC3)cn12 | -
CC(C)c1nnc(C2CN(C(=O)CCc3nc4ccccc4[nH]3)CC23CCOCC3)o1 (stereo not given) | -
CC1=C[C@@H](CNC2CCOCC2)[C@H](C(C)C)C[C@H]1Cc1nc2ccc(Cl)cc2[nH]1 | 7.08µM
Cc1cc(C[C@@H]2COC[C@@H]2NC(=O)Cn2nc(C)n(-c3ccccc3)c2=O)on1 | -
CCn1nccc1C(=O)N1CCC(N2C(=O)C3(CCCCC3)C2c2ccncc2)CC1 (stereo not given) | -
COc1ccc(NC(=O)c2c(NCc3ccc(OC)c(OC)c3OC)sc3c2CCC3)c(OC)c1 | 10µM
SMILES | Pf Dd2 growth
O=C1NCCCCCCN(C(=O)c2ccncc2)[C@H]2CCC[C@@H]12 | -
O=C(Nc1cccnc1)N1CC2ON=C(C(=O)N3CCCC3)C2C1 (stereo not given) | -
COc1cc2c(cc1OC)C(CNC(=O)C1CC1)N(C(=O)NC(C)C)CC2 (stereo not given) | -
COc1cccc(-c2cc(-c3ccncc3)c3cncn3c2)c1OC | 10µM
Cc1ccc(CNC(=O)c2ccc3c(c2)c(C)c(C)n3Cc2ccc(Cl)cc2)o1 | 10µM
CS(=O)(=O)N(Cc1cccnc1)C1CN(C(=O)Cc2c[nH]c3ccccc23)C1 | -
CCOc1ccccc1NC(=O)N1CCC(Cc2noc(C3CCOCC3)n2)C1 (stereo not given) | 7.94µM
Cc1ccc(CSc2nc3ccccc3c3nc(CCn4c(C)nc5ccccc54)nn23)cc1 | -
Cc1ccc(C)c(NC(=O)C2CCCN(c3ncnc4onc(C)c34)C2)c1 (stereo not given) | -
O=C(NC1CCCCC1)N1CC(c2nnc(-c3ccncc3)o2)C2(CCOCC2)C1 (stereo not given) | -
Cc1ccc(C(=O)NCc2nnc3cc(-c4nc(C)no4)ccn23)cc1 | -
COc1cc(NC(=O)NC[C@H]2O[C@@H](CO)[C@@H](O)[C@H]2N2CCC(C)CC2)cc(OC)c1 | -
Cc1ccc(Cl)cc1Nc1nn2c(=O)c3ccc(C(=O)NC4CCC(C)CC4)cc3nc2s1 (stereo not given) | -
COC(=O)c1ccc(NC(=O)C(C)Sc2nc(=O)cc(N)n2CCc2ccccc2)cc1 (stereo not given) | 11.2µM
O=C(NCCC1CCN(C(=O)Nc2cc(F)ccc2F)CC1)C1CC1 | -
CCOc1ccccc1NC(=O)c1c(NC(=O)c2ccncc2)sc2c1CCC(C(C)(C)C)C2 (stereo not given) | -
CCOc1cccc(-c2nc(C(=O)NCCc3ccccc3OC)cs2)c1 | -
CC(C)c1nc2c(c(-c3ccc(O)cc3)n1)CN(Cc1cccnc1)CC2 | -
O=C1CC(c2ccccc2)N(C(=O)CNC(=O)c2nccc3ccccc23)CCCCCCN1 (stereo not given) | 0.35µM
COCCN1C(=O)C(CC(=O)NCCc2ccccc2)=C2CCCCC21 (stereo not given) | -
CNC(=O)N1C[C@@H](CN(C)C)[C@H](NS(=O)(=O)c2cc(F)ccc2C)C1 | -
Cc1ccc(C2Cn3nnc(-c4nc(-c5ccc(C(F)(F)F)cc5)no4)c3CO2)c(C)c1 (stereo not given) | -
CCn1nc(C(C)C)cc1C(=O)N1CCN(C)C2(CCC(=O)N(C)CC2)C1 (stereo not given) | -
OCCC1CN(Cc2cc(F)cc(F)c2)CCN1Cc1cccs1 (stereo not given) | -
